Laboratory results published in PubChem BioAssay.

Test system: wheat germ agglutinin (Triticum aestivum), Alexa647-labelled
Test: wheat germ agglutinin binders on compound microarrays, profiling panel, artefact control for SMM control-protein annotation, biochemical, small-molecule microarray, 635/667 nm fluorescence (AID 1140);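 also: score merges 667 nm feature emission with signal to noise over triplicate slides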
Conditions: WGA-A647 binding, 635 nm fluorescence, higher = more signal

Going from `CON=C(C)CCN1CCCCc2nc(C)c(C)cc21` to `CC(C)=NOC(C)CN1CCCc2nc(C)c(C)cc21` (stereo not drawn), the composite z-score falls from 0.495 to 0.323.

First: CCOC(=O)[C@H](Cc1ccccc1)NC(=O)CCC1CC(OC(=O)NCc2cccc3ccccc23)CC2(CCCC(COC(=O)NCC3CCCCC3)O2)O1 (stereo partly drawn)
Second: CCOC(=O)[C@H](Cc1ccccc1)NC(=O)CCC1CC(OC(=O)NCc2ccc3c(c2)OCO3)CC2(CCCC(COC(=O)NCCOc3ccccc3)O2)O1 (stereo partly drawn)
The composite z-score of the first is lower: -0.264 for the first, 0.304 for the second.

Compared with `CO[C@H]1COC(=O)CCC[C@H](C)[C@@H](OC)COC(=O)CC=C[C@@H]1C`, `CO[C@@H]1COC(=O)[C@@H]2CCCN2C(=O)[C@@H](C)COC(=O)CCC[C@H]1C` is higher in composite z-score: -0.181 for the first, 0.2 for the second.

Compared with `C[C@H]1C=CCC(=O)OC[C@H](C)C(=O)N2CCC[C@H]2C(=O)OC1`, `CO[C@@H]1COC(=O)[C@H](CCSC)NC(=O)CC=C[C@@H](C)COC(=O)[C@@H]2CCCN2C(=O)CC=C[C@H]1C` is lower in composite z-score: -1.18 for the first, -1.37 for the second.

Going from `CC(=O)OC[C@H]1O[C@H](CCON=C(C)C)C=C[C@@H]1OC(C)=O` to `CC(=O)OC[C@H]1O[C@H](CC=NO[C@H](C)c2cn([C@@H]3COC[C@H]3O)nn2)C=C[C@@H]1OC(C)=O`, the composite z-score rises from -0.178 to -0.0712.

First: CC(C)[C@@H](OCc1ccccc1)[C@H](C)C=NO[C@@H](C)c1cn([C@H](CO)Cc2ccccc2)nn1
Second: CCN1C(=O)[C@H]2[C@H]3[C@H](O)[C@H](O)CC(=NO[C@H](C)c4cn([C@H](CO)Cc5ccccc5)nn4)[C@@H]3CC[C@H]2C1=O
The composite z-score of the first is lower: 0.0578 for the first, 1.15 for the second.

Going from `O=C1C2=CC[C@H]3C(=O)N(C4CCCCC4)C(=O)[C@H]3[C@H]2[C@H](O)[C@@H]2O[C@H]12` to `O=C1C2=CC[C@H]3C(=O)N(C[C@@H]4CCCO4)C(=O)[C@H]3[C@H]2[C@H](O)[C@@H]2O[C@H]12`, the composite z-score rises from -0.685 to -0.153.

First: CC(C)(C)N1C(=O)[C@H]2[C@H]3[C@H](O)[C@H](O)CC(=NNC(=O)OCc4ccccc4)[C@H]3CC[C@H]2C1=O
Second: CC(C)(C)N1C(=O)[C@H]2[C@H]3[C@H](O)[C@H](O)CC(=NNC(=O)OCc4ccccc4)[C@@H]3CC[C@H]2C1=O
The composite z-score of the first is higher: 0.525 for the first, 0.433 for the second.

Compared with `CO[C@@H]1C=CCC(=O)N[C@@H](C)C(=O)OC[C@@H](NS(=O)(=O)c2ccc(C)cc2)[C@H](C)C=CCC(=O)OC[C@H]1C`, `CC(CCC(=O)OC[C@H]1O[C@H](C#Cc2ccccc2)C=C[C@@H]1Oc1ccc(C)cc1)=NO[C@H](C)c1cn([C@@H]2COC[C@H]2O)nn1` is lower in composite z-score: 0.326 for the first, 0.299 for the second.

Compared with `C[C@@H]1CC[C@@H](C(=O)O)N[C@H]1c1cccc(N2CCOCC2)c1`, `C[C@H]1CC[C@H]2C(=O)N[C@H](Cc3ccccc3)C(=O)N2[C@@H]1c1ccccc1` is lower in composite z-score: 0.227 for the first, -0.112 for the second.

Going from `O=C1[C@H]2[C@H]3[C@H](O)[C@H](O)CC(=NOC[C@@H](O)COCc4ccco4)[C@@H]3CC[C@H]2C(=O)N1C1CCCCC1` to `O=C1[C@H]2[C@H]3[C@H](O)[C@H](O)CC(=NOC[C@@H](O)COCc4ccco4)[C@@H]3CC[C@H]2C(=O)N1Cc1ccccc1`, the composite z-score rises from -0.284 to 0.265.

First: O=C1CCCC=C1C(O)COCc1ccccc1 (stereo not drawn)
Second: COC(OC)[C@@H](C)[C@H](OC)[C@@H](C)[C@H](OC)c1ccccc1
The composite z-score of the first is higher: -0.0439 for the first, -0.0965 for the second.

Compared with `COc1ccc(COC(=O)NN=C2C[C@@H](O)[C@@H](O)[C@@H]3[C@@H]4C(=O)N(C5CCCCC5)C(=O)[C@@H]4CC[C@@H]23)cc1`, `O=C1C=C[C@@H](O)[C@@H]2[C@@H]3C(=O)N(C4CCCCC4)C(=O)[C@@H]3CC[C@@H]12` is lower in composite z-score: 0.401 for the first, 0.0297 for the second.

First: COC(=O)CC=C[C@@H](C)[C@@H](C=NOC[C@@H](O)COCc1ccco1)OC
Second: CC#CCOCCC=C1c2ccccc2[C@@H](OC)[C@@H]1C
The composite z-score of the first is lower: -0.83 for the first, 0.725 for the second.

Compared with `O=C1[C@H]2[C@H]3[C@H](O)[C@H](O)CC(=NO[C@@H]4O[C@H](CO)[C@@H](O)[C@H](O)[C@H]4O)[C@@H]3CC[C@H]2C(=O)N1C[C@@H]1CCCO1`, `O=C1[C@H]2[C@H]3[C@H](O)[C@H](O)CC(=NO[C@@H]4O[C@H](CO)[C@@H](O)[C@H](O)[C@H]4O)[C@H]3CC[C@H]2C(=O)N1C[C@@H]1CCCO1` is lower in composite z-score: 0.326 for the first, -0.442 for the second.

Going from `CCOC(=O)[C@H](Cc1ccccc1)NC(=O)CCC1CC(OC(=O)NCCc2ccc(F)cc2)CC2(CCCC(COC(=O)NCc3cccc(C(F)(F)F)c3)O2)O1` (stereo partly drawn) to `CCN1C(=O)[C@H]2[C@@H]3C(=CC[C@H]2C1=O)C(=O)[C@H]1O[C@H]1[C@H]3O`, the composite z-score falls from 0.502 to 0.207.

With `CC(C)=NO[C@H](C)c1cn([C@@H]2COC[C@H]2O)nn1` the composite z-score was -0.038.
